Test results: the supplement of paper PMC10981050
Values joined by “and” are separate entries in the source; they are usually repeats but may differ in a detail not shown here. Equal values may be shown once. Where a name gives a salt, the structure may show the parent alone.

The compounds below were run on K562 (assay: cell viability relative to vehicle control; higher = less cytotoxic). Conditions: 10 µM; SRSF2 genotype: SRSF2 P95H/wt.
Procedure, shortened: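 CRISPR-edited SRSF2 P95 mutant and isogenic wild-type clones of four leukaemia lines were screened against Selleck bioactive, kinase and epigenetic probe libraries, with identity-inconsistent compounds removed. Compounds were acoustically dispensed into 384-well plates at a single 10 µM dose, with 2000 cells in 50 µL medium per well. After 48 h, supernatant was removed and CellTiter-Glo luminescence was read. Viability was expressed as percent of the on-plate DMSO vehicle control, analysed in Genedata Screener.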
With `Oc1ccc(OCc2ccccc2)cc1` [Monobenzone (Benoquin)] the cell viability was 89.5% and 92.4%. In the case of `CNCCCC12CCC(c3ccccc31)c1ccccc12` [Maprotiline hydrochloride], the cell viability is reported as 76.7% and 74.8%. For `O=C(O)[C@H]1O[C@@H](Oc2cc3oc(-c4ccc(O)cc4)cc(=O)c3c(O)c2O)[C@H](O)[C@@H](O)[C@@H]1O` [Scutellarin], the cell viability was 103% and 99.4%. `Cn1nnc(-c2ccc(-c3ccc(N4C[C@H](COP(=O)(O)O)OC4=O)cc3F)cn2)n1` [Tedizolid Phosphate] was tested, and the cell viability was 81.5% and 82.6%. `Cc1onc(-c2c(F)cccc2Cl)c1C(=O)N[C@@H]1C(=O)N2[C@@H]1SC(C)(C)[C@@H]2C(=O)O` [Flucloxacillin sodium] was tested, and the cell viability was 96.6% and 89.9%. For `CC(=O)Nc1ccccc1` [Acetanilide (Antifebrin)], the cell viability was 104%. For `CCOC(=O)c1c(C)n(C)c2ccc(O)cc12` [Mecarbinate], the cell viability was 108% and 99.1%. With `CC#CC(=O)N1CCC[C@H]1c1nc(-c2ccc(C(=O)Nc3ccccn3)cc2)c2c(N)nccn12` [Acalabrutinib (ACP-196)] the cell viability was 93.2% and 96.6%. For `CN/C(=N\CCSCc1nc[nH]c1C)NC#N` [Cimetidine (Tagamet)], the cell viability was 102% and 100%. With `CCCC1O[C@@H]2C[C@H]3[C@@H]4CCC5=CC(=O)C=C[C@]5(C)[C@H]4[C@@H](O)C[C@]3(C)[C@]2(C(=O)CO)O1` (stereo partly specified) [Budesonide] the cell viability was 85.5% and 95.1%. In the case of `CO/N=C1\C[C@]2(C[C@@H]3C[C@@H](C/C=C(\C)C[C@@H](C)/C=C/C=C4\CO[C@@H]5[C@H](O)C(C)=C[C@@H](C(=O)O3)[C@]45O)O2)O[C@H](/C(C)=C/C(C)C)[C@H]1C` [Moxidectin], the cell viability is reported as 59.6% and 63.5%.
